Test [1] concerns the target Retinoic acid receptor RXR-alpha (Homo sapiens) (UniProt P19793). Description: qHTS assay to identify small molecule agonists of the RXR signaling pathway (AID 1159527; calls by dose curve; note: nearly all actives have a fitted effect of over 35% in size). In short, it runs like this: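 Beta-lactamase reporter assay, agonist format. Engineered HEK 293T line, charcoal-stripped FBS at 2%, overnight (16 hr) exposure, fluorescence at 460 and 530 nm after 405 nm excitation.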
(qHTS replaces the single test concentration by a dilution series.)

Test [2] is described as follows: qHTS assay to identify small molecule agonists of the RXR signaling pathway - cell viability counter screen (AID 1159529).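 Note: HEK 293T cells carrying an RXR-alpha UAS beta-lactamase reporter; series mostly up to about 77 µM; nearly all actives have a fitted effect of over 50% in size.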 In short, it runs like this:
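Same-well viability check after the LiveBLAzer FRET read: CellTiter-Glo added, luminescence measured after 30 min at room temperature. Reporter HEK 293T cells had been treated with compounds for 16 hr following a 5 hr preincubation.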

Test [3] in a line: qHTS assay to identify small molecule antagonists of the retinoid acid receptor (RAR) signaling pathway - cell viability counter screen (AID 1159551). Note: nearly all actives have a fitted effect of over 35% in size. In short, it runs like this:
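C3RL4 cells were seeded overnight at 37 C, then treated with compounds plus 1 uM (final) retinol for 6 h at 37 C. Viability was read as ATP by CellTiter-Glo luminescence after 30 min at room temperature.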

The nature of test [4]: qHTS assay to identify small molecule antagonists of the retinoic acid receptor (RAR) signaling pathway (AID 1159552; note: nearly all actives have a fitted effect of over 50% in size). In a few lines:
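Readout: luciferase luminescence, 30 min post-reagent at RT. Setup: C3RL4 RARE reporter cells, compounds plus retinol 1 uM final, 6 hr incubation at 37 C and 5% CO2.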

Test [5] is described as follows: qHTS assay to identify small molecule agonists of the retinoic acid receptor (RAR) signaling pathway (AID 1159553). In a few lines:
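C3RL4 cells carrying a RARE luciferase reporter were plated overnight at 37 C, then exposed to compounds in DMSO for 6 hr at 37 C and 5% CO2. Luminescence was read 30 min after luciferase reagent addition at room temperature.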

Test [6] is described as follows: qHTS assay to identify small molecule antagonists of the estrogen related receptor (ERR) signaling pathway from Tox21 library - cell viability counter screen (AID 1224834). Note: nearly all actives have a fitted effect of over 30% in size. In a few lines: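 ERR reporter cells were plated 6 h before compound addition, then exposed to test compounds in DMSO for 17.5 h at 37 C. Viability was read as CellTiter-Fluor fluorescence after a 30-minute incubation at 37 C.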

Test [7] can be described thus: qHTS assay to identify small molecule antagonists of the constitutive androstane receptor (CAR) signaling pathway - cell viability counter screen (AID 1224837). Note: series mostly up to about 92 µM; nearly all actives have a fitted effect of over 45% in size. In a few lines: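 HepG2 cells stably expressing hCAR and a CYP2B6-2.2kb reporter were plated and pre-incubated 4 hr at 37 C/5% CO2, then given compounds at 15 concentrations plus 50 nM CITCO (final). After 23 hr, viability was read by CellTiter-Fluor fluorescence.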

Test [8] addresses Nuclear receptor subfamily 1 group I member 3 (Homo sapiens) (UniProt Q14994). Put plainly: qHTS assay to identify small molecule agonists of the constitutive androstane receptor (CAR) signaling pathway (AID 1224839). Note: nearly all actives have a fitted effect of over 15% in size. Note: potency is the fitted concentration of half-maximal effect. In short, it runs like this:
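In this screen, CAR-driven CYP2B6 promoter activity is measured by luminescence in HepG2-CYP2B6-hCAR cells after 24 h with test compounds and 0.75 uM PK11195 (final concentration).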

The nature of test [9]: qHTS assay to identify small molecule antagonists of the estrogen related receptor signaling pathway with the pleiotropic PPARgamma coactivator (PGC) from Tox21 10K library - cell viability counter screen (AID 1224840; active = well fitted cell-killing curve with a large enough effect in the repeat runs, not every such curve was filed as active; note: nearly all actives have a fitted effect of over 40% in size). In a few lines: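 PGC/ERR cells were seeded at 2,000 cells/well and left 6 hours at 37 C/5% CO2 before pin-tool addition of compounds in DMSO. After 17.5 hours at 37 C, CellTiter-Fluor was added and fluorescence read 30 minutes later.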

Test [10] concerns the target Luciferin 4-monooxygenase (Photinus pyralis) (UniProt P08659). Description: qHTS assay to identify small molecule inhibitors of firefly luciferase (AID 1224835). Note: nearly all actives have a fitted effect of over 25% in size. Note: potency is the fitted concentration of half-maximal effect. In short, it runs like this: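 Quantitative HTS format; KM concentrations of both substrates. Purified P. pyralis FLuc activity quantified from luminescence images.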
Test [11] is described as follows: qHTS assay to identify small molecule agonists of the constitutive androstane receptor (CAR) signaling pathway - cell viability counter screen (AID 1224836). Note: series mostly up to about 92 µM; nearly all actives have a fitted effect of over 45% in size. In a few lines: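 Compound titrations (15 concentrations) went onto HepG2-CYP2B6-hCAR cells 4 h after seeding, alongside PK11195 at a final 0.75 uM; a 23 h, 37 C/5% CO2 incubation preceded CellTiter-Fluor viability measurement.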

For test [12], the target named is Nuclear receptor subfamily 1 group I member 3 (Homo sapiens) (UniProt Q14994). Description: qHTS assay to identify small molecule antagonists of the constitutive androstane receptor (CAR) signaling pathway (AID 1224838). Note: nearly all actives have a fitted effect of over 40% in size. In a few lines:
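HepG2 cells stably co-transfected with hCAR and a CYP2B6-2.2kb luciferase reporter were seeded 4 h before compound addition at 15 concentrations. Cells were stimulated with 50 nM CITCO (final) for 24 h at 37 C; luciferase luminescence was then read.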

The nature of test [13]: qHTS assay to identify small molecule antagonists of the estrogen related receptor signaling pathway with the pleiotropic PPARgamma coactivator (PGC) from Tox21 10K library (AID 1224841; call rule not given here; note: series mostly up to about 92 µM; actives are mostly falling curves and most rising ones were filed inactive; nearly all actives have a fitted effect of over 50% in size). In short, it runs like this:
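PGC/ERR reporter cells were seeded at 2,000 cells/well and held 6 hours at 37 C/5% CO2 before pin-tool addition of compounds in DMSO. After 18 hours at 37 C, One-Glo was added and luminescence read after 30 minutes at room temperature.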

Test [14] is described as follows: qHTS assay to identify small molecule agonists of the estrogen related receptor signaling pathway with the pleiotropic PPARgamma coactivator (PGC) from Tox21 10K library (AID 1224842). Note: nearly all actives have a fitted effect of over 15% in size. In a few lines: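 PGC/ERR reporter cells (NTP line) were seeded 2,000 per well, rested 6 h at 37 C/5% CO2, then pin-dosed with compounds in DMSO for 18 h at 37 C; luciferase read by One-Glo luminescence after 30 min at room temperature.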

Test [15] is described as follows: qHTS assay to identify small molecule antagonists of the estrogen related receptor (ERR) signaling pathway - cell viability counter screen (AID 1224818).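 Note: series mostly up to about 46 µM; viability measured after 17.5 h of compound exposure.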 In short, it runs like this:
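ERR reporter cells plated 6 h at 37 C/5% CO2, then compounds in DMSO pin-transferred and incubated 17.5 h at 37 C. Viability read as CellTiter-Fluor fluorescence after 30 min at 37 C.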

A short description of test [16]: qHTS assay to identify small molecule antagonists of the estrogen related receptor (ERR) signaling pathway (AID 1224819;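 note: luminescence from an ERR-driven luciferase reporter measured with One-Glo reagent; series mostly up to about 46 µM; nearly all actives have a fitted effect of over 50% in size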). In a few lines:
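ERR reporter cells were plated at 2,000 cells/well and left 6 h at 37 C/5% CO2 before pin-tool transfer of compounds in DMSO. After 18 h at 37 C, One-Glo was added and luminescence was read 30 min later at room temperature.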

The subject of test [17] is estrogen-related receptor alpha (ERRalpha) with PGC-1alpha coactivator, human. Put plainly: qHTS assay to identify small molecule antagonists of the estrogen related receptor signaling pathway with the pleiotropic PPARgamma coactivator (PGC) (AID 1224821; calls by dose curve). In a few lines:
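Quantitative HTS for antagonism: PGC/ERR cells received compounds after 6 h attachment and were incubated 18 h at 37 C, with luminescence (One-Glo) as the endpoint.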

Test [18] is described as follows: qHTS assay to identify small molecule antagonists of the estrogen related receptor signaling pathway with the pleiotropic PPARgamma coactivator (PGC) cell viability counter screen (AID 1224822; note: series mostly up to about 46 µM). In a few lines: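 PGC/ERR cells were seeded at 2,000 cells/well, rested 6 h at 37 C/5% CO2, then given compounds in DMSO by pin tool and incubated 17.5 h at 37 C. Viability came from CellTiter-Fluor fluorescence after 30 min.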

Test [19] can be described thus: qHTS assay to identify small molecule agonists of the estrogen related receptor signaling pathway with the pleiotropic PPARgamma coactivator (PGC) (AID 1224823). In a few lines:
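Cell-based luciferase assay in the NTP-supplied PGC/ERR line, 2,000 cells/well; 18 h compound exposure at 37 C, luminescence after One-Glo.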

Each structure is given as a SMILES string. Records with an inconclusive call do not appear. Unmarked numbers belong to inactive results. Calls of active or inactive are those of the source. Unless noted, calls come from the whole dose curve; as a rule, active = well fitted curve in the direction sought with a large enough effect in the repeat runs; inconclusive = weak or mixed curves; inactive = no such curve, though single readings can be large; an effect the other way counts as inactive or inconclusive.

Chain of Retinoic acid receptor RXR-alpha (Homo sapiens) (P19793 whole entry, looked up): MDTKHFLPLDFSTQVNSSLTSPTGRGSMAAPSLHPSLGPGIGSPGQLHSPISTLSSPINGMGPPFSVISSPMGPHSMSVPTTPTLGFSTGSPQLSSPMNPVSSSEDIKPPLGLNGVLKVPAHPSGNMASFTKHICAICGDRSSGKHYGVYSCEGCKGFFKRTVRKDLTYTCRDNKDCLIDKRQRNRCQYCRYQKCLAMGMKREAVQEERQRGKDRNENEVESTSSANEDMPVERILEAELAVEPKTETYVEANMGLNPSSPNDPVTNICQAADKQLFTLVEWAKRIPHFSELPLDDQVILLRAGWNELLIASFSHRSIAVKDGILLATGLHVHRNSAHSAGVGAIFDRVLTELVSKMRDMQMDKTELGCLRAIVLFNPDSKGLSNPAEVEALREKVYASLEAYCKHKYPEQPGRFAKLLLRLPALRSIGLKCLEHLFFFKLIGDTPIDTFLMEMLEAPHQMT
Chain of Luciferin 4-monooxygenase (Photinus pyralis) (P08659 whole entry, looked up): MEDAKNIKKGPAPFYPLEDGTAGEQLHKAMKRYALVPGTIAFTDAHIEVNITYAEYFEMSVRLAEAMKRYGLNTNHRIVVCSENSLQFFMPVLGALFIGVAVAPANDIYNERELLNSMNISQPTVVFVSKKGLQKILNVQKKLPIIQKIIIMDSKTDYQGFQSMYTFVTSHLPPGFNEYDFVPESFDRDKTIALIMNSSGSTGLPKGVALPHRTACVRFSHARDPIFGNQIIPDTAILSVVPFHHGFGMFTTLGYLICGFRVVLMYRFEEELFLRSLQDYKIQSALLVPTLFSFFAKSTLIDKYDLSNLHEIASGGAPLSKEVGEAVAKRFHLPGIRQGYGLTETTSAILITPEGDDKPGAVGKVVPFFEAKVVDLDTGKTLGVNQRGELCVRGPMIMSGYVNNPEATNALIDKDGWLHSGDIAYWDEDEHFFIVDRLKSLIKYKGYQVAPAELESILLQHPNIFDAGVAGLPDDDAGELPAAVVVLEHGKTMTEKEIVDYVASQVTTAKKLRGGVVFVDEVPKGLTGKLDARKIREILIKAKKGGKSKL
Chain of Nuclear receptor subfamily 1 group I member 3 (Homo sapiens) (Q14994 whole entry, looked up): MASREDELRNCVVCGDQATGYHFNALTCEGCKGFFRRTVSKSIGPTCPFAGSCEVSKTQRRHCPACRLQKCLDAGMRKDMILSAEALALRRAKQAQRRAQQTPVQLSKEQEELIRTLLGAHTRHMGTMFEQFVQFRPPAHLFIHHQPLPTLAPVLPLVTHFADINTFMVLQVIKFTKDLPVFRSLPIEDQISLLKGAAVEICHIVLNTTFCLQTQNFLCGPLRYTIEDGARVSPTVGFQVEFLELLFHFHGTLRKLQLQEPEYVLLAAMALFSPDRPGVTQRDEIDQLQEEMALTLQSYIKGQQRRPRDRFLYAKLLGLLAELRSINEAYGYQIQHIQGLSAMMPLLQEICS

Consider `Cc1ccc2ccc(Cl)cc2n1`, for which the Potency entry in [1], in [5], in test [6], in [7] and in test [8] was “inactive” throughout. The call in [2], in test [3], in test [4] and in test [9] was inactive.
Consider `CC(N)C(=O)OC(C)(C)Cc1ccc(Cl)cc1` (centres undefined), for which the Potency entry in test [1], in [5], in test [10], in test [11], in test [7] and in [8] was “inactive” throughout. In addition, the call in test [2], in [3], in [4] and in test [12] was inactive.
For `NS(=O)(=O)c1cc2c(cc1Cl)CN(C1CCCCC1)C2=O`, the Potency entry in [1], in test [6], in test [10], in [11], in [7] and in [8] was “inactive” each time. The result in test [2], in test [3], in test [4], in test [12] and in [9] was inactive.
For the compound `C=CC(OCC)OCC`, the Potency result in test [1], in test [6], in [10], in test [11], in [7] and in [8] was “inactive” throughout. The compound was called inactive in test [2], in test [3], in test [4], in test [12] and in test [9].
With `CC(=O)c1ccc2c(c1)Cc1ccccc1-2`, the Potency entry in test [1], in [6], in test [11] and in test [7] was “inactive” throughout. The compound was classed as inactive in test [2], in test [3], in test [4], in [12] and in test [9]. The Potency in test [10] was 25.2 µM (active); in test [8], 54.5 µM (active).
For `CC(C)=CCOC(=O)c1ccccc1`, the Potency entry in test [1], in test [5], in [6], in test [11], in test [7] and in [13] was “inactive” each time. Moreover, the outcome in test [2], in test [3], in [4], in [9] and in [14] was inactive.
As to `CC1(CO)CN(c2ccccc2)NC1=O` (centres undefined), the Potency entry in [1], in [5], in test [10], in test [11] and in test [7] was “inactive” in each case. Moreover, the call in test [2], in [3], in test [4], in [12] and in test [9] was inactive.
With `O=C(Nc1ccc(Cl)c(Cl)c1)C1CC1`, the Potency result in test [1], in [5], in [6], in test [11], in [7] and in test [13] was “inactive” each time. In addition, the call in test [2], in test [3], in test [4], in [12], in test [9] and in [14] was inactive.
Consider `O=C(OCC(COC(=O)c1cccnc1)(COC(=O)c1cccnc1)COC(=O)c1cccnc1)c1cccnc1`, for which the Potency entry in test [1], in test [6], in [10], in test [11], in test [7] and in test [8] was “inactive” in each case. Further, the compound was called inactive in [2], in test [3], in [4], in [12] and in test [9].
In the case of `CC(CC=O)CCCC(C)(C)O` (centres undefined), the Potency entry in test [1], in test [6], in test [10], in test [11], in test [7] and in test [13] was “inactive” each time. The compound was classed as inactive in test [2], in test [3], in test [4], in test [9] and in test [14].
In the case of `O=C(NCCN1CCOCC1)c1ccc(Cl)cc1`, the Potency entry in test [1], in [6], in test [11], in [7], in [8] and in [13] was “inactive” in each case. Besides, the result in test [2], in [3], in test [4], in test [15], in [16] and in [17] was inactive. For the same compound, the result in [18], in test [19], in test [12], in test [9] and in [14] was inactive.

Source of the values: PubChem BioAssay (Tox21).
